GLP1R inv ag = GLP-1 receptor (human) inverse agonism. HEK293 GLP-1R CRE-luciferase, luminescence, 24 h; GLP-1R form is constitutively active. Potency, µM (highest dose often 38.3 µM), for the others: top-dose activity change, negative = inhibition, hits mostly inhibitors. 1.6% of 410,000 active; further: on the % scale 0 is the no-effect control and ±100 the full control effect; nearly all actives have a fitted effect of over 55% in size
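Assay principle: reduced luminescence from a cAMP-responsive reporter in HEK293 cells co-expressing a constitutively active GLP-1R. Conditions: 24 hr compound incubation, 37 deg C, 5% CO2.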
GLP1R cytotox = cytotoxicity in counter-screen for GLP-1R inverse agonists | Potency, µM (titrated, usually from 38.3 µM), for inactives: at the top dose activity change, negative = inhibition, hits mostly inhibitors | 0.13% of 410,000 active | HEK293 cAMP-luciferase reporter cells, luminescence, 24 h | AID 624418;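 further: loss of luciferase light is scored as toxicity; on the % scale 0 is the no-effect control and ±100 the full control effect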
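Seeding density was 200 cells/uL; after overnight-length (12 h) culture, 23 nL compounds went on for 24 h at 37 °C. Readout used a luciferase detection reagent, luminescence taken after 12 min at room temperature.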
GLP1R ag = agonists of human GLP-1 receptor; Potency, µM (doses to about 45.6 µM), for inactives: at the top dose activation, hits mostly activators; HEK293 GLP-1R CRE-luciferase, luminescence, 4-6 h; cells express a hypersensitive GLP-1R form; P43220; 0.007% of 380,000 active; further: % of control where 0% means no effect
PTHR1 ag = PTHR1 (human) receptor agonism | 0.075% of 410,000 active | Potency, µM (titrated, usually from 115 µM), without a hit: at the highest dose activation, hits mostly activators | AID 743266 | HEK293 GP2 PTHR1 cells, GloSensor cAMP luminescence, 1 h; further: nearly all actives have a fitted effect of over 55% in size
Target sequence (Q03431 whole entry, looked up): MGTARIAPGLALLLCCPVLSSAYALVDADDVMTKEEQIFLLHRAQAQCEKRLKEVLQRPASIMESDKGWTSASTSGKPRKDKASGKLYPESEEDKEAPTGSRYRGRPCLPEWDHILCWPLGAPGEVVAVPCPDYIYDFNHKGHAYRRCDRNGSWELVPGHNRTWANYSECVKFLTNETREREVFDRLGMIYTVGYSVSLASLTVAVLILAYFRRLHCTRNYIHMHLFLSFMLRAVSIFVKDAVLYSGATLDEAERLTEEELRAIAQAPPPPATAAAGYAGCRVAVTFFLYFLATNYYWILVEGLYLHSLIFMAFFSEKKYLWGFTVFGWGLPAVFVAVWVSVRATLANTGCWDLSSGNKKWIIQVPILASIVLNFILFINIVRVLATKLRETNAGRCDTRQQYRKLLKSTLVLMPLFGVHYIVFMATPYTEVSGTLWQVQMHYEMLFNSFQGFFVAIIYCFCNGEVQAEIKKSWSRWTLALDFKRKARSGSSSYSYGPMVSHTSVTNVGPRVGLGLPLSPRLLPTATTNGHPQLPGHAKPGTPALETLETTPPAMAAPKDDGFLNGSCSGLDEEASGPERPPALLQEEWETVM
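HEK-293-derived GP2 cells expressing PTHR1 and a GloSensor cAMP reporter, 3,000/well, plated overnight, given luciferin plus IBMX (each 0.5 mM as added) for 1 h at 37 °C, then compound for 1 h at 37 °C. Luminescence was read after 15 min at room temperature.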
* hit, by the source's call; i = inactive; u = inconclusive; x = no result given; [ ] = dose if it differs, or a comment. Only some compounds are listed: those with a hit (about 1.7% of all), similar ones and a draw of the others. The call rests on the fitted dose curve; in most records, active means well fitted curve in the direction sought with a large enough effect; inconclusive means small, poorly fitted or top-dose-only effect, or another doubt; inactive means no such curve, though single readings can be large; an effect the other way counts as inactive or inconclusive. Potency means the concentration at half of the fitted maximal effect.

SMILES | GLP1R inv ag | GLP1R cytotox | GLP1R ag | PTHR1 ag
COc1cccc(CNC(=O)CCC2CCCN(Cc3cc4ccccc4o3)C2)c1 (centres undefined) | 11.2µM* | 0.5% | 9.0% | i
COc1ccc(S(=O)(=O)N(C)C)cc1NCC(=O)Nc1cccc2ccccc12 | -17.5% | -13.2% | 7.4% | -15.2%
CC1CCCC(C)N1C(=O)CSc1nnc(-c2c[nH]c3ccccc23)o1 (centres undefined) | -10.8% | 4.1% | 0.1% | 2.9%[57.5 µM]
COc1cccc(N2CCN(c3ncc4c(n3)CCN(Cc3ccc(Br)cc3)C4)CC2)c1 | u | -8.6% | x | i
O=C(OCC(=O)N(CCc1ccccc1)Cc1ccccc1)c1ccccc1NCCO | 10µM* | -12.6% | 6.1% | -6.0%
Cc1ccc(NC(=O)c2c(C)oc3ncn(CC(C)C)c(=O)c23)nc1 | 9.3% | 7.3% | x | -3.7%
Cc1ccc(CSc2nc3ccccc3cc2C=O)cc1 | 3.98µM* | u | 2.5% | -14.5%[57.5 µM]
CCOC(=O)c1ccc(NC(=S)Nc2ccccn2)cc1 | u | 5.62µM* | 0.6% | 1.8%[57.5 µM]
COc1cc(OC)c(NC(=O)CC(c2cccs2)N2Cc3ccccc3C2=O)cc1Cl (centres undefined) | -38.5% | -9.8% | -8.4% | -21.5%
CCC(C)NCCCOc1ccc(Cl)cc1C(C)(C)C (centres undefined) | -9.9% | 62.8% | -13.2% | -15.7%
Cc1ccc(C)c(N2CCN(C(=O)c3ccc(CS(=O)Cc4ccc(Cl)cc4)o3)CC2)c1 (centres undefined) | 10µM* | -22.5% | -3.8% | -92.1%
O=C1/C(=C\c2ccc(O)cc2)SC(=S)N1Cc1ccccc1 | 11.2µM* | 7.5% | -2.5% | -18.0%
CSc1ncc(Cl)c(C(=O)Nc2ccc(S(=O)(=O)N3CCC(C)CC3)cc2)n1 | u | 1.1% | x | -14.3%
CC1=NN(C(N)=S)C(=O)C1N=Nc1ccccc1O (centres undefined) | -5.6% | 0.9% | -1.7% | i
CCCCNC(=S)NNC(=O)CCn1cc(C)cn1 | 7.94µM* | u | -1.3% | i
Cc1nc(N2CCCCC2C)c2c(C)c(C(=O)Nc3cccc(C(F)(F)F)c3)sc2n1 (centres undefined) | 10µM* | u | 4.0% | -22.9%
CC(C(=O)NCCCc1ccccc1)n1cccc1C(=O)c1ccccc1 (centres undefined) | 11.2µM* | -8.1% | 12.6% | -15.1%
COc1ccccc1CN1CCC(CNS(=O)(=O)c2cc(-c3cc(C)no3)ccc2OC)CC1 | 11.2µM* | -16.1% | 13.8% | -1.6%
CCOC(=O)C1Nc2c(F)cc(C)cc2C2c3ccccc3CC12 (centres undefined) | 10µM* | 26.2% | -4.2% | -34.8%
Oc1ccc(NCc2ccccc2OCc2ccccc2F)cc1 | 9.2% | u | 11.2µM* | -35.9%
CCOc1ccc(-c2cc(C(=O)N3CCN(c4cccc(C)c4)C(C)C3)c3ccccc3n2)cc1 (centres undefined) | 5.01µM* | -15.4% | x | -24.0%
O=C(CNc1ccc(F)cc1Cl)Nc1cccc(S(=O)(=O)N2CCCCC2)c1 | u | -23.9% | 3.8% | -33.7%
Fc1ccccc1C1c2cccn2CCN1C(=S)Nc1ccc(Br)cc1 (centres undefined) | 4.47µM* | u | -4.6% | -4.9%
O=C1Nc2cc(C(=O)NCCCN3CCOCC3)ccc2S/C1=C/c1cccc(Cl)c1 | -4.3% | 4.0% | -0.4% | i
CCCCN1C(=S)NC[C@@H]1Cc1cccc2ccccc12 | u | u | 14.2% | -65.9%
SMILES | GLP1R inv ag | GLP1R cytotox | GLP1R ag | PTHR1 ag
COc1ccc(NC(=O)N2CCc3c(sc4c3CCCC4)C2c2ccc(F)cc2)cc1 (centres undefined) | 2.82µM* | 6.0% | x | -20.8%
Cc1ccc(Nc2nc(C(=O)N3CCC(C(=O)NCc4ccccc4)CC3)cs2)cc1 | u | 3.4% | 14.1% | -31.7%
NC(N)=N/N=C/c1ccc(Br)cc1 | 5.01µM* | u | -4.8% | i
COc1ccccc1CNC(=O)C12CC3CC(CC(C3)C1)C2 | 11.2µM* | -16.2% | 3.7% | i
CCOC(=O)N1CCN(CC(=O)Nc2sc(CC)cc2C(=O)c2ccc(OC)cc2)CC1 | 5.62µM* | -25.8% | 18.5% | -22.0%
Cn1ccc2cc(S(=O)(=O)N3CCC(C(=O)NCCc4ccccc4)CC3)ccc21 | -6.3% | -10.6% | x | 3.2%
Cc1ccc2oc(C(=O)Nc3nc(-c4ccc(F)cc4)ns3)c(C)c2c1 | 15.4% | -1.7% | x | i
O=C(c1ccc2c(c1)CCC2)N1CCN(Cc2c(F)cccc2Cl)CC1 | 10µM* | 1.9% | -7.4% | -17.3%
O=C(NC1CCCCC1)C(c1ccc(C(F)(F)F)cc1)n1c(=O)c(-c2cc3ccccc3[nH]2)nc2ccccc21 (centres undefined) | 2.51µM* | i | x | i
Cc1c(C(=O)NCCc2ccc(Cl)cc2)cccc1-n1cnc2cccnc21 | 6.2% | -10.1% | x | -10.6%
COc1cccc(C(=O)Nc2nc3ccccc3[nH]2)c1 | 7.94µM* | u | -21.3% | -8.3%[57.5 µM]
O=c1[nH]c(/C=C\c2ccc(O)c(O)c2)nc(O)c1[N+](=O)[O-] | -11.4% | 11.2µM* | 2.5% | i
CNC(=O)C1(c2ccccc2)CCCCC1 | 39.8% | 11.6% | -8.3% | i
CC1=C(C(=O)OCc2ccc3c(c2)OCO3)C(c2ccccc2OCc2ccccc2)NC(=O)N1 (centres undefined) | 0.0% | -11.9% | 5.5% | i
Cc1ccccc1OCC(O)CN1CCCCC1 (centres undefined) | 12.1% | u | -5.1% | -12.6%
Cc1cccc(N(C)S(=O)(=O)c2nnc(NC(=O)C(C)(C)C)s2)c1 | -21.2% | 0.6% | x | -53.1%
O=C(Nc1c(-c2ccccc2)nc2ccccn12)c1ccc(Br)cc1 | 11.2µM* | -25.3% | -0.2% | -12.3%
Cc1cccc(NCc2ccccc2OCc2ccccc2F)c1 | 10µM* | 17.7% | -1.2% | -42.0%
CCc1nc(NC(C)(C)C)c2cnn(-c3ccccc3)c2n1 | 2µM* | -16.2% | 20.7% | -31.4%
CCOC(=O)c1cnn(-c2cccc(Cl)c2)c1C1CCN(C(=O)OC(C)(C)C)CC1 | -2.6% | 5.8% | -1.0% | -17.1%
Cc1cc(C(=O)COC(=O)c2cccnc2Cl)c(C)n1C | 7.08µM* | 1.2% | -6.2% | -56.5%
C=CCC[C@@H](Cc1ccc(F)cc1)C(=O)OC[C@@H](NC(=O)[C@@H](CC=C)CC(=O)N[C@@H](CO)Cc1ccccc1)C(C)(C)C | 10µM* | -22.2% | -1.8% | -22.6%

Assay outcomes (PubChem)
